# Laboratory results from a collection of fitness landscapes (doi:10.1016/j.celrep.2020.107928).
# The full ranking holds about 81,000 sequences; the median of “one-hybrid fitness for binding NBS DNA” is about -0.1, and the highest 2% start at about 0.36. This excerpt belongs to a sample that is enriched for the highest values.
# B1: Caulobacter ParB omega fusion; a variant is named by its letters at X, in order, B8GW30 (parent)
# chain: MESVVVGEPGMSEGRRGLGRGLSALLGEVDAAPAQAPGEQLGGSREAPIEILQRNPDQPRRTFREEDLEDLSNSIREKGVLQPILVRPSPDTAGEYQIVAGERAWRAAQRAGLKTVPIMVRELDDLAVLEIGIIENVQRADLNVLEEALSYKVLMEKFERTQENIAQTIGKSXSHVANXMRLLXLPDEVQSYLVSGELTAXHARAIAAAADPVALAKQIIEGGLSVRETEALARKAPNLSAGKSKGGRPPRVKDTDTQALESDLSSVLGLDVSIDHRGSTGTLTITYATLEQLDDLCNRLTRGI
# Variants of: B1
# Assay: one-hybrid fitness for binding NBS DNA (the Noc-binding site; scaled: cognate 1, non-cognate 0); higher = stronger binding
# Conditions: with NBS DNA site
# Method in brief: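 Bacterial one-hybrid selection in E. coli USO rpoZ- hisB- pyrF- with a HIS3 reporter carrying the site 19 bp from the promoter, screening Caulobacter ParB libraries with four specificity codons randomised (NNS). Cells grew 48 hours at 37°C on M9-minus-histidine plus 0.1 mM IPTG and 5 mM 3-AT. Plasmids before and after selection were Illumina-sequenced, three replicate libraries pooled, and variants under 10 reads dropped. Fitness is the log change in variant-to-wild-type read ratio, rescaled to cognate 1, non-cognate 0.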
row,Variant,one-hybrid fitness for binding NBS DNA
1,SKCT,≤ 0.2
2,HAHK,≤ 0.2
3,QAQC,≤ 0.2
4,VFIG,≤ 0.2
5,QCSH,0.272
6,QRSN,0.366
7,QCSC,≤ 0.2
8,QRSM,0.374
9,QSSC,≤ 0.2
10,QRSC,0.366
11,QSSH,≤ 0.2
12,QCSM,≤ 0.2
13,QPSN,≤ 0.2
14,QCSN,≤ 0.2
15,QRSH,0.522
16,QPSM,≤ 0.2
17,YCVT,≤ 0.2
18,ANMM,≤ 0.2
19,GNYC,≤ 0.2
20,KFHF,≤ 0.2
21,LSDV,≤ 0.2
22,QMHF,≤ 0.2
23,GKLV,≤ 0.2
24,PMVT,≤ 0.2
25,VREL,≤ 0.2

row,Variant,one-hybrid fitness for binding NBS DNA
1,QPSQ,≤ 0.2
2,QRSP,≤ 0.2
3,QRSS,0.659
4,QCSQ,0.271
5,QRSD,0.208
6,QRSQ,0.434
7,MSPC,≤ 0.2
8,KWCV,≤ 0.2
9,LAAG,≤ 0.2
10,HYQF,≤ 0.2
11,QCFR,0.517
12,QDFR,≤ 0.2
13,QPFR,≤ 0.2
14,QSFN,≤ 0.2
15,QSFR,0.37
16,QSFH,≤ 0.2
17,FCHW,≤ 0.2
18,TICV,≤ 0.2
19,LGEA,≤ 0.2
20,FLQL,≤ 0.2
21,LSCN,≤ 0.2
22,HMKT,≤ 0.2
23,TSIM,≤ 0.2
24,LVHF,≤ 0.2
25,QTYC,≤ 0.2

row,Variant,one-hybrid fitness for binding NBS DNA
1,QCYC,0.204
2,QMRC,0.406
3,QKDC,≤ 0.2
4,QMDC,≤ 0.2
5,QKYC,≤ 0.2
6,QCRC,0.512
7,QTDC,≤ 0.2
8,QMYC,≤ 0.2
9,QPRC,≤ 0.2
10,QKRC,0.425
11,QTRC,0.548
12,PNKD,≤ 0.2
13,RLIW,≤ 0.2
14,CRYF,≤ 0.2
15,IAWR,≤ 0.2
16,GMPT,≤ 0.2
17,VMEC,≤ 0.2
18,LQWD,≤ 0.2
19,PYKF,≤ 0.2
20,ENTG,≤ 0.2
21,QRYC,0.296
22,QSRC,0.374
23,QSDC,≤ 0.2
24,QRRC,0.489
25,QREC,0.22

row,Variant,one-hybrid fitness for binding NBS DNA
1,QSYC,≤ 0.2
2,IMYD,≤ 0.2
3,YWMG,≤ 0.2
4,QCFT,0.424
5,QPFT,≤ 0.2
6,DRAT,≤ 0.2
7,QRFT,0.723
8,QRAT,0.797
9,NRAT,≤ 0.2
10,QSFT,0.315
11,RWNW,≤ 0.2
12,MQNW,≤ 0.2
13,DCWS,≤ 0.2
14,TDLC,≤ 0.2
15,NLFC,≤ 0.2
16,PGYI,≤ 0.2
17,MRFG,≤ 0.2
18,SRKF,≤ 0.2
19,PKCF,≤ 0.2
20,VYYR,≤ 0.2
21,QPKG,≤ 0.2
22,QRVG,0.232
23,QCKG,0.377
24,QTIG,≤ 0.2
25,QTKG,0.503

row,Variant,one-hybrid fitness for binding NBS DNA
1,QIKG,≤ 0.2
2,QTVG,≤ 0.2
3,QSKG,0.302
4,QRKG,0.485
5,KESF,≤ 0.2
6,IFWR,≤ 0.2
7,KAHR,≤ 0.2
8,AQIS,≤ 0.2
9,RGNV,≤ 0.2
10,HSPH,≤ 0.2
11,WDHG,≤ 0.2
12,KMKY,≤ 0.2
13,QYCQ,≤ 0.2
14,QYKQ,0.394
15,QYSQ,≤ 0.2
16,QYNQ,≤ 0.2
17,QYVQ,0.313
18,QYRQ,0.435
19,RSEI,≤ 0.2
20,SPTR,≤ 0.2
21,RTKY,0.418
22,RTVN,≤ 0.2
23,RPKY,≤ 0.2
24,RTDY,≤ 0.2
25,RTVP,≤ 0.2

row,Variant,one-hybrid fitness for binding NBS DNA
1,RTKD,≤ 0.2
2,RTKH,0.651
3,RTVH,≤ 0.2
4,RTVS,0.39
5,RTRY,0.38
6,RTYY,≤ 0.2
7,RTVY,≤ 0.2
8,QFSY,≤ 0.2
9,LCCW,≤ 0.2
10,SFAL,≤ 0.2
11,PWTQ,≤ 0.2
12,SYNN,≤ 0.2
13,PQEL,≤ 0.2
14,MDPA,≤ 0.2
15,QCMN,≤ 0.2
16,FPNL,≤ 0.2
17,PFHL,≤ 0.2
18,LLMP,≤ 0.2
19,FGTY,≤ 0.2
20,RTKN,0.3
21,RTKS,0.622
22,RTKP,≤ 0.2
23,ANHS,≤ 0.2
24,KTVT,≤ 0.2
25,KTRT,0.44

row,Variant,one-hybrid fitness for binding NBS DNA
1,KTKT,0.396
2,KTFT,≤ 0.2
3,KTDT,≤ 0.2
4,KTYT,≤ 0.2
5,HMYT,≤ 0.2
6,SGID,≤ 0.2
7,QDWR,≤ 0.2
8,DLYM,≤ 0.2
9,MQVF,≤ 0.2
10,PLIS,≤ 0.2
11,QIKP,≤ 0.2
12,QHKY,0.529
13,QHQY,≤ 0.2
14,QIKD,≤ 0.2
15,QCKY,0.59
16,QHVY,≤ 0.2
17,QSKY,0.517
18,QSVY,≤ 0.2
19,QCVY,≤ 0.2
20,QIKY,0.364
21,QGKY,≤ 0.2
22,QPKY,≤ 0.2
23,GTNT,≤ 0.2
24,RTRV,0.288
25,PYEG,≤ 0.2

row,Variant,one-hybrid fitness for binding NBS DNA
1,AMAG,≤ 0.2
2,PRCC,≤ 0.2
3,MKRL,≤ 0.2
4,GLHC,≤ 0.2
5,WTLT,≤ 0.2
6,YTVE,≤ 0.2
7,QMPY,≤ 0.2
8,QTIY,≤ 0.2
9,QAKY,0.531
10,QAVY,≤ 0.2
11,QMVY,≤ 0.2
12,QMKY,0.516
13,QTVY,≤ 0.2
14,QKNY,0.26
15,QKKY,0.498
16,QTKY,0.658
17,QANY,≤ 0.2
18,QKVY,≤ 0.2
19,VVSE,≤ 0.2
20,LAWC,≤ 0.2
